From publication PMC7862700, “An all-to-all approach to the identification of sequence-specific readers for epigenetic DNA modifications on cytosine”

Experiments:
Assay in all cases: DAPPL (digital affinity profiling via proximity ligation, sequencing); 10 mM Tris-HCl pH 7.5, 50 mM NaCl, 1 mM DTT, 4% glycerol, room temperature, 30 min; GST-TFs on glutathione beads, 16-mer random dsDNA library, 0.1% formaldehyde crosslink after washing; high values mean tight binding
FEV = target: T1, FEV (Homo sapiens, UniProt Q99581 1-238); conditions: protein: recombinant; tags: N-terminal GST; dsDNA, one strand shown
T1 sequence: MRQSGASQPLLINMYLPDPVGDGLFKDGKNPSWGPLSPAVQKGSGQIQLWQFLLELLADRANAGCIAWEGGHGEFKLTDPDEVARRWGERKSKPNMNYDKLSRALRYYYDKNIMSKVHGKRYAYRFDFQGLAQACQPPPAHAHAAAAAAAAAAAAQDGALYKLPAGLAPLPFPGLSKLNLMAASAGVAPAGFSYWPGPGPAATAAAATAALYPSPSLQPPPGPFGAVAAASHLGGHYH
In short: (§1)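 Pools of DNA-barcoded human transcription factors, expressed in yeast as GST fusions on glutathione beads and combined with a tag-only sample, were incubated with 200 nmole of a 16-mer random double-stranded DNA library. Incubation took 30 min at room temperature in Tris/NaCl/DTT/glycerol buffer and was followed by washing, 0.1% formaldehyde crosslinking, proximity ligation (BsaI/T4 ligase, 1 h, 37 °C), PCR amplification and sequencing on an Illumina NextSeq500. Binding signal is the ratio of a hexamer's read frequency for a factor to its frequency for the tag-only sample.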

ETV5 = ETV5 (Homo sapiens, UniProt P41161 1-510); conditions: protein: recombinant; tags: N-terminal GST; dsDNA, one strand shown
In short: as §1

HSF1 = HSF1 (Homo sapiens, UniProt Q00613 1-529); conditions: protein: recombinant; tags: N-terminal GST; chain copies: 3; dsDNA, one strand shown
In short: as §1

SPIC = target: T2, SPIC (Homo sapiens, UniProt Q8N5J4 1-248); conditions: protein: recombinant; tags: N-terminal GST; dsDNA, one strand shown
T2 sequence: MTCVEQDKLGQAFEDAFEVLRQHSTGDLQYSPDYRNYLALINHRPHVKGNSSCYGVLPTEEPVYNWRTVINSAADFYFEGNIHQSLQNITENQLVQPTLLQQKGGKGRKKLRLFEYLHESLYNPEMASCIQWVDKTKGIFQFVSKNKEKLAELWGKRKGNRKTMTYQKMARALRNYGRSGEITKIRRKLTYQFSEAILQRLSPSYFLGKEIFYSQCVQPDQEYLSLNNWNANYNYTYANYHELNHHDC
In short: as §1

ELF4 = ELF4 (Homo sapiens, UniProt Q99607 1-663); conditions: protein: recombinant; tags: N-terminal GST; dsDNA, one strand shown
In short: as §1

ELK4 = target: T3, ELK4 (Homo sapiens, UniProt P28324-2 1-405); conditions: protein: recombinant; tags: N-terminal GST; dsDNA, one strand shown
T3 sequence: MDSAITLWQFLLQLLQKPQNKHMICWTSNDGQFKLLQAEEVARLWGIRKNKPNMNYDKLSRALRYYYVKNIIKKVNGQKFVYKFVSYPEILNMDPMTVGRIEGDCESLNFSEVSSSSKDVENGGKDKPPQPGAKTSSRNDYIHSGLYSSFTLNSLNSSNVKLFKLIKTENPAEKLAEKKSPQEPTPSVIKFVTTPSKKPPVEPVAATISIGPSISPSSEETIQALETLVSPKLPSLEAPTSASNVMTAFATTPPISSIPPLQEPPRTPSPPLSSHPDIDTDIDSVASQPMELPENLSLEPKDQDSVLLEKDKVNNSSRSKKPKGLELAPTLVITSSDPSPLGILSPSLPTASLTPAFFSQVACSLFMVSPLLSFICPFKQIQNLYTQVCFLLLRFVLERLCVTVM
In short: as §1

ETV2 = target: T4, ETV2 (Homo sapiens, UniProt O00321 1-342); conditions: protein: recombinant; tags: N-terminal GST; dsDNA, one strand shown
T4 sequence: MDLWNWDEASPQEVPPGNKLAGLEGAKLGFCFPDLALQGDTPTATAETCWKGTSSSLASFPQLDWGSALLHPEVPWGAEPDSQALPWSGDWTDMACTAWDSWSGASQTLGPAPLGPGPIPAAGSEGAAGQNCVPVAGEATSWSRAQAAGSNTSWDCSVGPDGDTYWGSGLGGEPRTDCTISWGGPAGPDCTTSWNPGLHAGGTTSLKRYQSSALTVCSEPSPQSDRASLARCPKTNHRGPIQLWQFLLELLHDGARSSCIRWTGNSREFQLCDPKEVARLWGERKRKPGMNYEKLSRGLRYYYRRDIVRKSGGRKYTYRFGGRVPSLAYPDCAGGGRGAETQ
In short: as §1

ELF3 = target: T5, ELF3 (Homo sapiens, UniProt P78545 1-371); conditions: protein: recombinant; tags: N-terminal GST; dsDNA, one strand shown
T5 sequence: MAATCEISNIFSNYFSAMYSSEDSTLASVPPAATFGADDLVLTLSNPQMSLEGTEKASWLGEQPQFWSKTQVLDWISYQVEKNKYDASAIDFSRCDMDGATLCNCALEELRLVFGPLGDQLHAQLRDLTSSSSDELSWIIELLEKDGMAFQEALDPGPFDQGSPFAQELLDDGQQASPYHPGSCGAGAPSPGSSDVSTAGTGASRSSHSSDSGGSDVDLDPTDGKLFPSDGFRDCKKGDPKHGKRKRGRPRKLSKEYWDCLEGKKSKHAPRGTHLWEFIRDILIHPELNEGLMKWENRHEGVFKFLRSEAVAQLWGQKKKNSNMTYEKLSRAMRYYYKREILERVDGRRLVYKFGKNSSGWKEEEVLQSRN
In short: as §1

CRX = CRX (Homo sapiens, UniProt O43186 1-299); conditions: protein: recombinant; tags: N-terminal GST; dsDNA, one strand shown
In short: as §1

ETV1 = ETV1 (Homo sapiens, UniProt P50549 1-477); conditions: protein: recombinant; tags: N-terminal GST; dsDNA, one strand shown
In short: as §1

ETV5, sequence (P41161 whole entry): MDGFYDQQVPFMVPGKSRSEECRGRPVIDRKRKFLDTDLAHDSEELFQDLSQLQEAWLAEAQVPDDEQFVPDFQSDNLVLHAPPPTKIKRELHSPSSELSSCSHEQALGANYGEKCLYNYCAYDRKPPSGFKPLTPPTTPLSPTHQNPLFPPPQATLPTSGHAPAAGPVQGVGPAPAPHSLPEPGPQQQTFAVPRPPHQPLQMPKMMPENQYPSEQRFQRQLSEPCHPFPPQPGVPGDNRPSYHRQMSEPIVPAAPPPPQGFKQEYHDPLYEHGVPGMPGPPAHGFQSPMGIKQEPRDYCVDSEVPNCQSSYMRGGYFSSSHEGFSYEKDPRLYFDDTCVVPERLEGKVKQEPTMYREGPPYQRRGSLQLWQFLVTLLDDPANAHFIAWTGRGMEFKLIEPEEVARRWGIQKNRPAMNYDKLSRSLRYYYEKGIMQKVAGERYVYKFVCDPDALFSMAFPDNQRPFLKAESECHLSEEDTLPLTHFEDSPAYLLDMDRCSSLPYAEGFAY
ETV1, sequence (P50549 whole entry): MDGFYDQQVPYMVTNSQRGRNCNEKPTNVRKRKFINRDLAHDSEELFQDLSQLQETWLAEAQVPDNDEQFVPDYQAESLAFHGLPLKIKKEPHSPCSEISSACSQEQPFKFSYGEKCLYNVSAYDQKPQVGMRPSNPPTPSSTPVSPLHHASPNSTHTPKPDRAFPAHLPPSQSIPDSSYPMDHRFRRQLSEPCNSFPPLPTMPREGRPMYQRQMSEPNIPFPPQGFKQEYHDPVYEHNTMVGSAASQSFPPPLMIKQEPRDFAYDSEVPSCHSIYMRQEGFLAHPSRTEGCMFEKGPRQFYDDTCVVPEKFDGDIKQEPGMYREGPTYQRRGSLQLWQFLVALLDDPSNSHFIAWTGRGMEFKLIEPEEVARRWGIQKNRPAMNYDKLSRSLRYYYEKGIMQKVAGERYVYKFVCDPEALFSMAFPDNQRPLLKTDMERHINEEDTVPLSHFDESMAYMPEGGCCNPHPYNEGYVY
HSF1, sequence (Q00613 whole entry): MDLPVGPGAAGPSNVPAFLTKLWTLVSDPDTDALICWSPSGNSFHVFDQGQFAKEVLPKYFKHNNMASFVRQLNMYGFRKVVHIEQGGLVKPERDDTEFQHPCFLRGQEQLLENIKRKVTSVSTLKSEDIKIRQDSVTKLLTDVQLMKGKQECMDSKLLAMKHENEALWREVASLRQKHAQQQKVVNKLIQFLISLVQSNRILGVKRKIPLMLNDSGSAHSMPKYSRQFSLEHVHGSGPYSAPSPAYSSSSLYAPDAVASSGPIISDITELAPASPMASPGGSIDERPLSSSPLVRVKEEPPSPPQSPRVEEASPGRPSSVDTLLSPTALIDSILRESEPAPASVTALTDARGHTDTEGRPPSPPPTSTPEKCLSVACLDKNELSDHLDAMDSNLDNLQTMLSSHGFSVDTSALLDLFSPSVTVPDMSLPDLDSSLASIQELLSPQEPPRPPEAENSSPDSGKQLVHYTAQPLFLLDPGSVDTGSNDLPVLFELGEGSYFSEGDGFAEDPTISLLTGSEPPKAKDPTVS
CRX, sequence (O43186 whole entry): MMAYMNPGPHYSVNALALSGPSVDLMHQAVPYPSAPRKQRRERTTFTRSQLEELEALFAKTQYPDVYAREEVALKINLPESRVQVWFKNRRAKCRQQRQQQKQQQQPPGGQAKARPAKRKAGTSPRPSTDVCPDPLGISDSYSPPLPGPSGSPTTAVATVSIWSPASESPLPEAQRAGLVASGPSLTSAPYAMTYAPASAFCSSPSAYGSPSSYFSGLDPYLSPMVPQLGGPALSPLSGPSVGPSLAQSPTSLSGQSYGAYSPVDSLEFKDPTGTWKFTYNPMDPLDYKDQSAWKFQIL
ELF4, sequence (Q99607 whole entry): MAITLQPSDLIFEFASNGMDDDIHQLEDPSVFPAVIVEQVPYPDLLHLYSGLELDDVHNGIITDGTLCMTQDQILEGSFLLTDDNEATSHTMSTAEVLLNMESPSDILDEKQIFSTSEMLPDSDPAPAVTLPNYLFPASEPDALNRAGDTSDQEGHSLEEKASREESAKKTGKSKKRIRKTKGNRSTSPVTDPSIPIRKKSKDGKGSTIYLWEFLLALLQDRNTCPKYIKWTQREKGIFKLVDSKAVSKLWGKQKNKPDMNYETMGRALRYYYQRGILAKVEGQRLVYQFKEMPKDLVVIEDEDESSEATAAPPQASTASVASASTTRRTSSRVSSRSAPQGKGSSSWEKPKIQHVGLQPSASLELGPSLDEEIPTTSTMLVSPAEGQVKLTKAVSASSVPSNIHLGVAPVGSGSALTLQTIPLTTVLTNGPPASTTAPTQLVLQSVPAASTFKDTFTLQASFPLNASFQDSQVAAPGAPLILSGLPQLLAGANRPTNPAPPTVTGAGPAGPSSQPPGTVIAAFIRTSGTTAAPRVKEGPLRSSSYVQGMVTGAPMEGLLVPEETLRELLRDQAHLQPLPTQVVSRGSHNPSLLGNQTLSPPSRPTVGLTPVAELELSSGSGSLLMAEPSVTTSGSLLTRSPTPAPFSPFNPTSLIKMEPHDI

## TACGAC
FEV
  binding signal: 1.28 fold enrichment (6-mer frequency, TF over GST control)
ETV5
  binding signal: 1.18 fold enrichment (6-mer frequency, TF over GST control)
HSF1
  binding signal: 1.14 fold enrichment (6-mer frequency, TF over GST control)
SPIC
  binding signal: 1.22 fold enrichment (6-mer frequency, TF over GST control)
ELF4
  binding signal: 1.34 fold enrichment (6-mer frequency, TF over GST control)
ELK4
  binding signal: 1.3 fold enrichment (6-mer frequency, TF over GST control)
ETV2
  binding signal: 1.51 fold enrichment (6-mer frequency, TF over GST control)
ELF3
  binding signal: 1.31 fold enrichment (6-mer frequency, TF over GST control)
CRX
  binding signal: 1.25 fold enrichment (6-mer frequency, TF over GST control)
ETV1
  binding signal: 1.37 fold enrichment (6-mer frequency, TF over GST control)

## AACACT
FEV
  binding signal: 1.26 fold enrichment (6-mer frequency, TF over GST control)
ETV5
  binding signal: 1.28 fold enrichment (6-mer frequency, TF over GST control)
HSF1
  binding signal: 1.18 fold enrichment (6-mer frequency, TF over GST control)
SPIC
  binding signal: 1.52 fold enrichment (6-mer frequency, TF over GST control)
ELF4
  binding signal: 1.3 fold enrichment (6-mer frequency, TF over GST control)
ELK4
  binding signal: 1.29 fold enrichment (6-mer frequency, TF over GST control)
ETV2
  binding signal: 1.26 fold enrichment (6-mer frequency, TF over GST control)
ELF3
  binding signal: 1.23 fold enrichment (6-mer frequency, TF over GST control)
CRX
  binding signal: 1.14 fold enrichment (6-mer frequency, TF over GST control)
ETV1
  binding signal: 1.25 fold enrichment (6-mer frequency, TF over GST control)

## TTCTCG
FEV
  binding signal: 1.35 fold enrichment (6-mer frequency, TF over GST control)
ETV5
  binding signal: 1.29 fold enrichment (6-mer frequency, TF over GST control)
HSF1
  binding signal: 4.96 fold enrichment (6-mer frequency, TF over GST control)
SPIC
  binding signal: 1.32 fold enrichment (6-mer frequency, TF over GST control)
ELF4
  binding signal: 1.51 fold enrichment (6-mer frequency, TF over GST control)
ELK4
  binding signal: 1.5 fold enrichment (6-mer frequency, TF over GST control)
ETV2
  binding signal: 1.4 fold enrichment (6-mer frequency, TF over GST control)
ELF3
  binding signal: 1.57 fold enrichment (6-mer frequency, TF over GST control)
CRX
  binding signal: 2.17 fold enrichment (6-mer frequency, TF over GST control)
ETV1
  binding signal: 1.29 fold enrichment (6-mer frequency, TF over GST control)

## ATATCT
FEV
  binding signal: 1.15 fold enrichment (6-mer frequency, TF over GST control)
ETV5
  binding signal: 1.1 fold enrichment (6-mer frequency, TF over GST control)
HSF1
  binding signal: 1.26 fold enrichment (6-mer frequency, TF over GST control)
SPIC
  binding signal: 1.1 fold enrichment (6-mer frequency, TF over GST control)
ELF4
  binding signal: 1.17 fold enrichment (6-mer frequency, TF over GST control)
ELK4
  binding signal: 1.2 fold enrichment (6-mer frequency, TF over GST control)
ETV2
  binding signal: 1.3 fold enrichment (6-mer frequency, TF over GST control)
ELF3
  binding signal: 1.21 fold enrichment (6-mer frequency, TF over GST control)
CRX
  binding signal: 1.39 fold enrichment (6-mer frequency, TF over GST control)
ETV1
  binding signal: 1.16 fold enrichment (6-mer frequency, TF over GST control)

## AAACGC
FEV
  binding signal: 1.21 fold enrichment (6-mer frequency, TF over GST control)
ETV5
  binding signal: 1.28 fold enrichment (6-mer frequency, TF over GST control)
HSF1
  binding signal: 1.05 fold enrichment (6-mer frequency, TF over GST control)
SPIC
  binding signal: 1.29 fold enrichment (6-mer frequency, TF over GST control)
ELF4
  binding signal: 1.2 fold enrichment (6-mer frequency, TF over GST control)
ELK4
  binding signal: 1.27 fold enrichment (6-mer frequency, TF over GST control)
ETV2
  binding signal: 1.38 fold enrichment (6-mer frequency, TF over GST control)
ELF3
  binding signal: 1.21 fold enrichment (6-mer frequency, TF over GST control)
CRX
  binding signal: 1.04 fold enrichment (6-mer frequency, TF over GST control)
ETV1
  binding signal: 1.31 fold enrichment (6-mer frequency, TF over GST control)

## TGATGC
FEV
  binding signal: 1.44 fold enrichment (6-mer frequency, TF over GST control)
ETV5
  binding signal: 1.49 fold enrichment (6-mer frequency, TF over GST control)
HSF1
  binding signal: 1.27 fold enrichment (6-mer frequency, TF over GST control)
SPIC
  binding signal: 1.72 fold enrichment (6-mer frequency, TF over GST control)
ELF4
  binding signal: 1.66 fold enrichment (6-mer frequency, TF over GST control)
ELK4
  binding signal: 1.6 fold enrichment (6-mer frequency, TF over GST control)
ETV2
  binding signal: 1.49 fold enrichment (6-mer frequency, TF over GST control)
ELF3
  binding signal: 1.71 fold enrichment (6-mer frequency, TF over GST control)
CRX
  binding signal: 1.34 fold enrichment (6-mer frequency, TF over GST control)
ETV1
  binding signal: 1.55 fold enrichment (6-mer frequency, TF over GST control)

## TTACGG
FEV
  binding signal: 1.22 fold enrichment (6-mer frequency, TF over GST control)
ETV5
  binding signal: 1.27 fold enrichment (6-mer frequency, TF over GST control)
HSF1
  binding signal: 1.43 fold enrichment (6-mer frequency, TF over GST control)
SPIC
  binding signal: 1.26 fold enrichment (6-mer frequency, TF over GST control)
ELF4
  binding signal: 1.25 fold enrichment (6-mer frequency, TF over GST control)
ELK4
  binding signal: 1.19 fold enrichment (6-mer frequency, TF over GST control)
ETV2
  binding signal: 1.36 fold enrichment (6-mer frequency, TF over GST control)
ELF3
  binding signal: 1.35 fold enrichment (6-mer frequency, TF over GST control)
CRX
  binding signal: 1.86 fold enrichment (6-mer frequency, TF over GST control)
ETV1
  binding signal: 1.25 fold enrichment (6-mer frequency, TF over GST control)
